Source: ChEMBL document CHEMBL3988442, “University of Dundee, Small-Polar-MMV Screening Library” (2021)
The campaign covered roughly 69,000 compounds. About 950 (1.4%) showed an effect of 50% or more. The entries come from a sample that favours strong results as a whole.

The compounds below were run on Mycobacterium tuberculosis (assay: Cornell M. t heat shock assay; further: in the data most compounds retested in dose-response had high values).
Assay type: functional, organism-based
Design: dose or concentration left out as unconfirmed

Compound	Percent Effect
Cn1ccc(C(=O)Nc2nccn2Cc2ccccc2Cl)cc1=O	54.71%
COc1nn(C)c2c1CCCN(C(=O)c1cccc(C)n1)C2.O=C(O)C(F)(F)F	26.28%
Cc1nc(CNC2CCCN(c3cccnn3)C2)no1 (configuration not stated)	-18.97%
O=C(Nc1cccc(F)c1)C1CCCN1c1nccs1 (configuration not stated)	8.306%
COc1coc(C(=O)Nc2nc(-c3ccccn3)cs2)cc1=O	1.222%
CSc1nc(N)c2c(n1)N=C1COC(O)=C1C2c1cccc(Cl)c1 (configuration not stated)	2.564%
CNC(=O)CC1CCN(Cc2nc(-c3ccc(SC)cc3)oc2C)CC1	1.977%
CS(=O)(=O)NCC1CCCCN1Cc1ccccc1C#N (configuration not stated)	-5.634%
c1ccc(-c2nc(SCc3nnc(C4CC4)o3)n[nH]2)nc1	78.14%
CC(C)C(=O)N1CCN(Cc2ccccn2)CC2(CC(=O)N(C)C2)C1.O=C(O)C(F)(F)F.O=C(O)C(F)(F)F (configuration not stated)	-3.72%
CN(C)C(=O)CC1CC2(CCN(Cc3ccsc3)CC2)c2ccccc21.O=C(O)C(F)(F)F (configuration not stated)	-34.9%
O=c1oc2ccccc2n1CCN(CC1CCOC1)C1CC1 (configuration not stated)	-26.82%
O=C(c1nc(Cc2c[nH]c3ccccc23)no1)N1CCCCC1	12.78%
CCN1CCC2(CCN(c3ncccn3)CC2)C1=O.O=C(O)C(F)(F)F	-1.865%
CCc1nc(CN2CCCN(C(=O)COCC3CC3)CC2)cs1	155.1%
CCn1nc(C)c2nc(C)nc(NCCc3ccc(C)cc3)c21	69.41%
Cc1ccc(CNC2CCCc3c2cnn3Cc2ccccc2)s1.Cl (configuration not stated)	52.93%
Cl.Cn1ccnc1N1CCN(C(=O)Cc2ccc(Cl)cc2)CC1	-26.02%
O=S(=O)(c1ccccc1)N1C(CN2CCOCC2)[C@]2(O)CC[C@H]1CC2 (some centres not stated)	-28.69%
CCN1C(=O)CCC12CCCN(Cc1nccs1)CC2.O=C(O)C(F)(F)F (configuration not stated)	-119%
Cc1cccc(CNC(=O)CC2CCN(Cc3ccccn3)CC2)n1	-18.17%
Cc1ncc(CN2CCCN(Cc3noc(C4CC4)n3)CC2)s1	6.148%
O=C(C1CCCCO1)N1CCc2ncnc(NCc3ccon3)c2CC1 (configuration not stated)	17.45%

Compound	Percent Effect
CC(=O)c1c(C)nn(CC(=O)Nc2ccc(Br)cc2)c1C	105.9%
Cc1cc(C(=O)NC2=NCCS2)c(C)n1-c1ccccn1	4.567%
CCN1CCOCC12CCN(c1cnccn1)CC2.O=C(O)C(F)(F)F	-4.677%
CS(=O)(=O)N1CCOCC2(CCN(c3ccccn3)C2)C1.O=C(O)C(F)(F)F (configuration not stated)	-2.08%
CCOC1COC2(CCN(c3cccc(C)n3)CC2)C1.O=C(O)C(F)(F)F (configuration not stated)	-0.3848%
CCCn1cnnc1CNC(=O)C1COc2ccc(OC)cc2C1 (configuration not stated)	-18.38%
O=C1CCNc2ncc(-c3cccc(Cl)c3)cc2CN1C1CC1	61.09%
Cc1cc(Nc2cnccn2)cc(C2CCCN2)n1 (configuration not stated)	-16.58%
CCc1nc(CN2CCCN(Cc3noc(C4CC4)n3)CC2)cs1	67.89%
Cc1ccc(CN[C@@H]2COC[C@H]2Cc2cc(C)no2)cc1.O=C(O)CC(O)(CC(=O)O)C(=O)O	0.5554%
Cc1noc(NC(=O)c2ccccc2)n1	75.22%
CCOCCNc1nc(C2CCCC2)nc2c1cnn2C	10.38%
O=c1[nH]nc(CNCc2ccc(OC34CCCN(CC3)C4)cc2)[nH]1 (configuration not stated)	-6.374%
Cc1cc(C)cc(CN2CCC3(CC2)CC(Nc2ncccn2)CO3)c1.O=C(O)C(F)(F)F (configuration not stated)	-30.68%
CCCn1nc(C)c(-c2cncn2CCN(C)C2CCCC2)c1C.Cl	7.382%
CSc1[nH]nc(NC(=O)c2ccccc2)c1C#N	-4.998%
CCCS(=O)(=O)N1CC(=O)N(CCCc2ccccc2)CC(O)C1 (configuration not stated)	-29.16%
Cc1cc(NC2CCN(Cc3ccccn3)CC2)n2nc(C)c(C)c2n1	3.704%
Cc1noc(C)c1C(=O)N1C[C@@H]2COC[C@]2(COc2ccccn2)C1.O=C(O)C(F)(F)F	-29.95%
Cn1c2ncccc2c(=O)n1CC(=O)NCCC1=CCCCC1	-2.25%
Cn1ccnc1-c1noc(NCc2ccccc2)n1	-11.975%
Cc1noc(C)c1C(=O)N1Cc2ncn(C)c2C(COCC(C)C)C1.O=C(O)C(F)(F)F (configuration not stated)	10.61%
COCCn1c(-c2cccc(OC)c2)cnc1NC(=O)NCCC(C)C	67.45%

Compound	Percent Effect
CO[C@H]1[C@@H]2CC[C@H]1CN(c1nc(C)nc3ccsc13)C2	7.911%
CS(=O)(=O)N1CCCC1c1cccc(Cc2ccccc2F)n1 (configuration not stated)	-7.758%
CNc1cc(CCNC(=O)CC(C)C)nc(-c2ccccn2)n1	36.61%
O=C(O)C(F)(F)F.O=C(O)C(F)(F)F.c1cnc(N2CCO[C@H]3CN(CC4CC4)C[C@H]32)nc1	-34.72%
CCN1C(=O)C2(CCN(CCN(C)C)CC2)c2ccccc21.O=C(O)C(F)(F)F.O=C(O)C(F)(F)F	-13.81%
COc1cccc(CNC2CCc3ccc(C)cc32)n1 (configuration not stated)	6.41%
CCOCC1CN(CC2CCC2)Cc2nnn(CC3CC3)c21 (configuration not stated)	57.51%
O=C(C[C@@H]1COC[C@H]2CN(CC3CC3)C[C@@H]12)NCc1cccnc1.O=C(O)C(F)(F)F.O=C(O)C(F)(F)F	9.594%
CCc1nc(N2CCCC(CCCOC)C2)c2cnn(C)c2n1 (configuration not stated)	-4.574%
Cn1ccnc1C(NCc1ccccc1)c1ccc(F)cc1 (configuration not stated)	113.8%
Cl.N[C@@H](Cc1ccccc1)c1nnc(S(=O)(=O)Cc2cccc(Cl)c2)o1	-4.264%
O=C(O)C(F)(F)F.O=C(O)C(F)(F)F.c1cncc(-c2nnn3c2COCC(CNCC2CCOCC2)C3)c1 (configuration not stated)	-15.79%
O=C(c1c[nH]c2ccccc2c1=O)N1CCSCC1	105.4%
CCc1ccccc1-n1cc(O)c(C(=O)N2CCCCC2)n1	56%
Cc1cccc(C2(O)CCN(Cc3ccccc3N3CCCC3)CC2)c1	106%
Cc1nc(C2CN(Cc3scnc3C)CCO2)cc(N(C)C)n1 (configuration not stated)	-20.95%
Fc1cccc(Cl)c1CNCc1ccccn1	50.99%
CC(=O)NCCc1cc2nc(-c3ccncc3)ccn2n1	1.137%
CCC[C@@H]1CN(C(=O)c2cc3ccccc3s2)C[C@H]1NS(C)(=O)=O	11.11%
COc1cccc(CN2CCC3(CC2)CCN(C(=O)[C@@H]2CCCO2)C3)c1.O=C(O)C(F)(F)F	-4.383%
Cl.NC(CC1CCCCC1)c1ccccc1 (configuration not stated)	1.9%
Cc1cc(C)n(-c2cncc(NCCC(=O)NC(C)C)n2)n1	-1.343%
CC(C)C(=O)N1CCC(C)(c2cc(O)[nH]n2)CC1	1.922%

Compound	Percent Effect
O=C(C1CC1)N1CCN(Cc2ccncc2)c2ncccc2C1.O=C(O)C(F)(F)F.O=C(O)C(F)(F)F	-4.601%
COCCN1CCCC1c1ccnc(-c2ccccc2)n1 (configuration not stated)	20.75%
O=C(N1CCCC1)N1CCC2(CC1)CN(c1cccnc1)C(=O)CO2.O=C(O)C(F)(F)F	-4.597%
Cn1cnc(S(=O)(=O)N2CC3(CCN(CC4CC4)C3)C2)c1.O=C(O)C(F)(F)F.O=C(O)C(F)(F)F	2.143%
Cc1cnn(CC2CCCCN2CC(=O)Nc2c(C)n[nH]c2C)c1 (configuration not stated)	-5.895%
CCN(CC)c1ccc(NC(=O)NCC2CCOC2)cn1 (configuration not stated)	3.627%
COc1ncccc1C(=O)N1CC[C@H]2C[C@H](c3nnc(C)[nH]3)O[C@@H]2C1.O=C(O)C(F)(F)F	-43.18%
CN(C)C(c1ccccn1)[C@H]1CC[C@H](CNC(=O)C2CCCC2)CC1 (some centres not stated)	5.9375%
CC(=O)N1CCC(=O)N(C2CCCC2)Cc2ccccc21	18.8%
CCCS(=O)(=O)N1CC(=O)N(Cc2cccc(OC)c2OC)CC(O)C1 (configuration not stated)	3.552%
Cc1cc(C)n(C2=NC(NCCC(C)C)c3c(sc4c3CCCC4)N2)n1 (configuration not stated)	11.87%
CN(C)Cc1ccc(C(=O)N2CCCC(COc3ccc(F)cc3)C2)o1 (configuration not stated)	1.225%
Cl.Fc1ccc(F)c(CN2CCC(c3cc4ncccc4cn3)CC2)c1	103.6%
c1ccc(-c2nc3c(c(NCCn4cccc4)n2)CCNCC3)nc1	-4.2%
Cc1ccc(C(=O)N2CCC3(CCN3Cc3ccc(F)cc3)C2)cn1.O=C(O)C(F)(F)F (configuration not stated)	99.27%
O=C(N[C@@H]1CN(Cc2ccccc2)C[C@@H]2CCCO[C@@H]21)C1CC1.O=C(O)C(F)(F)F	-8.331%
CN(C)CCNC(=O)c1sc2ccccc2c1C1CCC(CN)CC1.Cl (configuration not stated)	20.1%
CC(C)Cc1ncc2c(n1)CN(c1nccc(NC(C)C)n1)C2	83.11%
CN(C)S(=O)(=O)NCc1cccnc1Oc1ccccc1F	7.179%
COc1ccnc(CN2CCCC(CCc3ccccc3)C2)c1OC (configuration not stated)	22.56%
Cc1ccc(Cl)cc1N1CCC(CNC(=O)CC(F)(F)F)C1 (configuration not stated)	28.09%
CN(C)C(=O)N1C[C@@H]2CC[C@H](C1)N(S(=O)(=O)c1cccnc1)C2	-21.11%
CCN(CC)c1ccc2ccc(C(=O)N3CCCCO3)cn12.O=C(O)C(F)(F)F	56.41%
